Data: ChEMBL document CHEMBL1961873, “Compounds: GSK PKIS; Assays: Nanosyn kinase panel” (2012)

Key:
[1] = target: Fibroblast growth factor receptor 4 (Homo sapiens) (UniProt P22455); conditions: at 1 µM;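 further: reported figure is the averaged percent inhibition of FGFR4, from the GSK PKIS kinase screening panel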
[2] = target: Tyrosine-protein kinase Fgr (Homo sapiens) (UniProt P09769); conditions: at 0.1 µM
[3] = target: Tyrosine-protein kinase Fgr (Homo sapiens) (UniProt P09769); conditions: at 1 µM
[4] = target: Vascular endothelial growth factor receptor 1 (Homo sapiens) (UniProt P17948); conditions: at 0.1 µM
[5] = target: Vascular endothelial growth factor receptor 1 (Homo sapiens) (UniProt P17948); conditions: at 1 µM
[6] = target: Receptor-type tyrosine-protein kinase FLT3 (Homo sapiens) (UniProt P36888); conditions: at 0.1 µM
[7] = target: Receptor-type tyrosine-protein kinase FLT3 (Homo sapiens) (UniProt P36888); conditions: at 1 µM
[8] = tested on: T1, Receptor-type tyrosine-protein kinase FLT3 (Homo sapiens), P36888 [D835Y]; conditions: at 0.1 µM
T1 sequence (whole entry): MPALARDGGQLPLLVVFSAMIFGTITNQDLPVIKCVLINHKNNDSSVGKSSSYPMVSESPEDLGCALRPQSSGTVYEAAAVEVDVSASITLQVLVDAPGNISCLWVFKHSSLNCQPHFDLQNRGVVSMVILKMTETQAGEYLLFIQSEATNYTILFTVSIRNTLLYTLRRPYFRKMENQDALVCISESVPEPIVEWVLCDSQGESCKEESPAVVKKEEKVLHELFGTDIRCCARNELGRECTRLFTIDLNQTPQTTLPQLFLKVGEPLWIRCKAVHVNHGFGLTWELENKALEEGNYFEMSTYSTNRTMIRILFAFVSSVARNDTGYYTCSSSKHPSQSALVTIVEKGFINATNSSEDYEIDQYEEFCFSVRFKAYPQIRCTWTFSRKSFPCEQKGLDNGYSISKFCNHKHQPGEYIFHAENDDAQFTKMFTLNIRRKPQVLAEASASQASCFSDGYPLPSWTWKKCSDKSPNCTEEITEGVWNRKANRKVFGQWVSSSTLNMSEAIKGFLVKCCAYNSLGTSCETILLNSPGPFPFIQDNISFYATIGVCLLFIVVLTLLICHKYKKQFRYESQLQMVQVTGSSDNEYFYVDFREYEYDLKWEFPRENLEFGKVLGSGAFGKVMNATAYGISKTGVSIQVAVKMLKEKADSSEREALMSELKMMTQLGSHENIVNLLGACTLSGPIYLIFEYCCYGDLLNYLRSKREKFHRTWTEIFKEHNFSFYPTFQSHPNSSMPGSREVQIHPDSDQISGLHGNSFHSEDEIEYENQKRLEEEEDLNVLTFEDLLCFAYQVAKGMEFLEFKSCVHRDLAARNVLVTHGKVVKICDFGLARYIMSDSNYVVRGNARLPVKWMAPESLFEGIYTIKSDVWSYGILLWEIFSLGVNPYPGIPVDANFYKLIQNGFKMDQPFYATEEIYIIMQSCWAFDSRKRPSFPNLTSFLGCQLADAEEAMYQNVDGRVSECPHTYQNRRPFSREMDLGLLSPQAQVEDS

[9] = target: Non-receptor tyrosine-protein kinase TYK2 (Homo sapiens) (UniProt P29597); conditions: at 1 µM;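 further: values are mean percent inhibition of TYK2 kinase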
[10] = target: T2, Tyrosine-protein kinase receptor TYRO3 (Homo sapiens) (UniProt Q06418); conditions: at 0.1 µM;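 further: reported percentages are averaged inhibition values of TYRO3 kinase activity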
T2 sequence (whole entry): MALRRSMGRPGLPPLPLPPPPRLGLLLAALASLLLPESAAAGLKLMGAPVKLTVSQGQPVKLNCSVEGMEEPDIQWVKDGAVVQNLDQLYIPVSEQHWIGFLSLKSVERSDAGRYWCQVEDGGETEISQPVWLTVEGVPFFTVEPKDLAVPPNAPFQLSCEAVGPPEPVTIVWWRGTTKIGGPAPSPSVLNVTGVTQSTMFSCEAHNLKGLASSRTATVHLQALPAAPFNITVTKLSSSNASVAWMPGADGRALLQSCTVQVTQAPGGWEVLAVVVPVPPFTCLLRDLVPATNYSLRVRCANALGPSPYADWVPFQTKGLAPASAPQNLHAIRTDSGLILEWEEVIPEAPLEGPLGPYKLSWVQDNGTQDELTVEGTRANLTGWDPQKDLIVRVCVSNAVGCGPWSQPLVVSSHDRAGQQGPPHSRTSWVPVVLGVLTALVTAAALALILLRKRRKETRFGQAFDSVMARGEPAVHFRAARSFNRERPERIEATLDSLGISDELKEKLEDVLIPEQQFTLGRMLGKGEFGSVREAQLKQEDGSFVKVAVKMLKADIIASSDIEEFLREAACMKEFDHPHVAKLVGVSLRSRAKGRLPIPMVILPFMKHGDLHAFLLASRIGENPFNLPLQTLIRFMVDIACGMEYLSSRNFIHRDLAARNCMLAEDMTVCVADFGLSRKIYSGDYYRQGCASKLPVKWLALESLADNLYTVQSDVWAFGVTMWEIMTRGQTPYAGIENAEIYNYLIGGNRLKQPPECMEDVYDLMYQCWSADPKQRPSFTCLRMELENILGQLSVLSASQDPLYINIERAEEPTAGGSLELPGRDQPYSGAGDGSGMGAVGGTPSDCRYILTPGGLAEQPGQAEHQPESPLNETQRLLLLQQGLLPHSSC

Sequence of Tyrosine-protein kinase Fgr (Homo sapiens) (P09769 2-529 limits assumed): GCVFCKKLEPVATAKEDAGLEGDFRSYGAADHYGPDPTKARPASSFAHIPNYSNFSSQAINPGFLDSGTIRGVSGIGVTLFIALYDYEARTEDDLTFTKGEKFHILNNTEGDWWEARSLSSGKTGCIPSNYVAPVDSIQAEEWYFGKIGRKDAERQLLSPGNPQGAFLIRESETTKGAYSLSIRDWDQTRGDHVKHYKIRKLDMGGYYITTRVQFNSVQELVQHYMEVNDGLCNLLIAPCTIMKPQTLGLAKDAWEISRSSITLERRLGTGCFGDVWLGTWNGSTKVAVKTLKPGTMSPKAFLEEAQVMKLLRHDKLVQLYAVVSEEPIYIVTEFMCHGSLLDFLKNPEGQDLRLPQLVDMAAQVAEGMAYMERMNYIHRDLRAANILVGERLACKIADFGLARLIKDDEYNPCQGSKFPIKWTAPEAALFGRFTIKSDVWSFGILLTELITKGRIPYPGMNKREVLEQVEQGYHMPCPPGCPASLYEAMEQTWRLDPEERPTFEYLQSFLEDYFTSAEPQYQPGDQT
Sequence of Fibroblast growth factor receptor 4 (Homo sapiens) (P22455 22-802 limits assumed): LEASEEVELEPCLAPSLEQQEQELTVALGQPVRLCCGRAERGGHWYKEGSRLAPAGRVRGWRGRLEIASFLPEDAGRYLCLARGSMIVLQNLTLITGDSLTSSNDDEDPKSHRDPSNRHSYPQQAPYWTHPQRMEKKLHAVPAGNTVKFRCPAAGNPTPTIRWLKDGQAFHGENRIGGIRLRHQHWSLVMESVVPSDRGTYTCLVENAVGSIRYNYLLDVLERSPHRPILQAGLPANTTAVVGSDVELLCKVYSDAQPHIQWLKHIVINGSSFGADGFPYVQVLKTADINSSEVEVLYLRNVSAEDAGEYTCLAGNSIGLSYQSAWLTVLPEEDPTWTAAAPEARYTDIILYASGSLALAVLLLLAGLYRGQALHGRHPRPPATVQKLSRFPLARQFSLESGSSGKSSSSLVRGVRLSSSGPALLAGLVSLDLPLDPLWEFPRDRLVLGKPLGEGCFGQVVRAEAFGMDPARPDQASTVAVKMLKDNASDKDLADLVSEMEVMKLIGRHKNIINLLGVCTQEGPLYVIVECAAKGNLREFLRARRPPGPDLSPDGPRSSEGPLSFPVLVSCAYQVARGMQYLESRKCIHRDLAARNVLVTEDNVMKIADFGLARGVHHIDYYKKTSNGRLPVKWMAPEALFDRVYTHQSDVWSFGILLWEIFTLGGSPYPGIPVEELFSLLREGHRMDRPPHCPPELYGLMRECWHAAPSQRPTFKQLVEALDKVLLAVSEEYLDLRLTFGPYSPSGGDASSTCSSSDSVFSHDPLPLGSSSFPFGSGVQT
Sequence of Vascular endothelial growth factor receptor 1 (Homo sapiens) (P17948 whole entry): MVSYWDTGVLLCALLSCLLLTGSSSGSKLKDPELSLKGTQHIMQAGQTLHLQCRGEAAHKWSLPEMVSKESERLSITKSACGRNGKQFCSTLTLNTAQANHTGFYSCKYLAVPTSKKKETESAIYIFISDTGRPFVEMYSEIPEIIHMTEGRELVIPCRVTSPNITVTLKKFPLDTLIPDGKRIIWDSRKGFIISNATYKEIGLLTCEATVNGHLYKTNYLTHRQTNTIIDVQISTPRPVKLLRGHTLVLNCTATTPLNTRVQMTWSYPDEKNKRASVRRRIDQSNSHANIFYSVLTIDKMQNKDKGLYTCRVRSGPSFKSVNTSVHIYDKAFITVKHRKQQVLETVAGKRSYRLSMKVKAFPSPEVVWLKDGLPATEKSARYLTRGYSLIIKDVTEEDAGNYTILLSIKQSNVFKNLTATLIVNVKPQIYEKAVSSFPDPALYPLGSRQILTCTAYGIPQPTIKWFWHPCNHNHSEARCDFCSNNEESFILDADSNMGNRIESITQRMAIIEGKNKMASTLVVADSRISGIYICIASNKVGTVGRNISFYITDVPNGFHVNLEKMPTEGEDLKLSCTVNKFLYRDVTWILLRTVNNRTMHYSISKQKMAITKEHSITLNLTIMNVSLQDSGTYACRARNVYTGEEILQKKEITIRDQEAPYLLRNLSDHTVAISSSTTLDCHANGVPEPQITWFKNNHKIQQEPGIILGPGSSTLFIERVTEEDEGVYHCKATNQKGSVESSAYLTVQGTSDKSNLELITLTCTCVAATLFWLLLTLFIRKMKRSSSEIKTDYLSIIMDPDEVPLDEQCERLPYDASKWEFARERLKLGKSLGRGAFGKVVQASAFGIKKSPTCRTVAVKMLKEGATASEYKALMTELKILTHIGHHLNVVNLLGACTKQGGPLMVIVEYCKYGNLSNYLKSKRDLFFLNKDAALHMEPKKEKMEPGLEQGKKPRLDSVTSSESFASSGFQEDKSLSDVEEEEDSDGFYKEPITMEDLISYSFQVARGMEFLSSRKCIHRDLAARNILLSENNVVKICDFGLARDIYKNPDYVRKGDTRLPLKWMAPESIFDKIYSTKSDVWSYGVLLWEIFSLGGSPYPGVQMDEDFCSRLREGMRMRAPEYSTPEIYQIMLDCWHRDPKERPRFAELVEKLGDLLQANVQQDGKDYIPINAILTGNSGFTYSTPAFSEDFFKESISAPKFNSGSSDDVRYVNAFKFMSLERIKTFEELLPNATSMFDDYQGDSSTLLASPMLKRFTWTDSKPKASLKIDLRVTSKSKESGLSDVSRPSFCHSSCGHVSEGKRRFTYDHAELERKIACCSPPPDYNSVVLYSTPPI
Sequence of Non-receptor tyrosine-protein kinase TYK2 (Homo sapiens) (P29597 whole entry): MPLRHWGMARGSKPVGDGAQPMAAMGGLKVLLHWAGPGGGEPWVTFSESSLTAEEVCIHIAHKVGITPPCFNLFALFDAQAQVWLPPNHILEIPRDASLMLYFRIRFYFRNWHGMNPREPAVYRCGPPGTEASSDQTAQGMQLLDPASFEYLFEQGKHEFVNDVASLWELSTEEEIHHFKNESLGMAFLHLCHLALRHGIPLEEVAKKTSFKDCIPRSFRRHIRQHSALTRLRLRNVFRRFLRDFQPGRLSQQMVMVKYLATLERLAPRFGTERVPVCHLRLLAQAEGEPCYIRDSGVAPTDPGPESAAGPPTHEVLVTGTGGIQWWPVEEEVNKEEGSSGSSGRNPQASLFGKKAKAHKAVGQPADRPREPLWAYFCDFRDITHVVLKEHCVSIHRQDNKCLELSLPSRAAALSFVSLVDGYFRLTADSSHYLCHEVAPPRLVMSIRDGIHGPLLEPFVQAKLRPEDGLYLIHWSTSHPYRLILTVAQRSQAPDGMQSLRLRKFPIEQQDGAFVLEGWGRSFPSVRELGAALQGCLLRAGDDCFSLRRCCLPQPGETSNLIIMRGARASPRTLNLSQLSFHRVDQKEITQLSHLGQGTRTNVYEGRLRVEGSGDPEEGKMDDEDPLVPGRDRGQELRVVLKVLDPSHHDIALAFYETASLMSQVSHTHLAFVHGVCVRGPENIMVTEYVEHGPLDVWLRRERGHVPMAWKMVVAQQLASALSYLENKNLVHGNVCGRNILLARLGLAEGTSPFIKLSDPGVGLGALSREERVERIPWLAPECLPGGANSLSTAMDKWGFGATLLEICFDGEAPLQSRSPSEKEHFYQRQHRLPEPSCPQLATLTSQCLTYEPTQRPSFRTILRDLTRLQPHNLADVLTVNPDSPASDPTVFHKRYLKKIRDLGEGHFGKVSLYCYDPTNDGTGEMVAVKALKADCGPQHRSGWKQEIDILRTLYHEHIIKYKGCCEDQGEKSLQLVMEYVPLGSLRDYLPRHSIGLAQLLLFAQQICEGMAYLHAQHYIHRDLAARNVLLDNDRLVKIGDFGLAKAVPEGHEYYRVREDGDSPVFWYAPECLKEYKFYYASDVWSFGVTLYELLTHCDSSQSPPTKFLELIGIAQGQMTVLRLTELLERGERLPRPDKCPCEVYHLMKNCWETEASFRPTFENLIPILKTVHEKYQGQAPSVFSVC

SMILES | inhibition [1] | inhibition [2] | inhibition [3] | inhibition [4] | inhibition [5] | inhibition [6] | inhibition [7] | inhibition [8] | inhibition [9] | inhibition [10]
COc1cccc(-n2ncc3c(N/N=C/c4ccncc4)ncnc32)c1 | 7.56% | 29% | 70% | 1.64% | 27.6% | 7.06% | 28.3% | 11.5% | 0.71% | 8.97%
CCn1c(-c2nonc2N)nc2c(C#CC(C)(C)O)ncc(OC[C@@H]3CCCN3)c21 | 2.23% | 1.47% | 2.16% | 1.39% | 17.4% | -1% | -0.61% | -6.46% | -1.89% | -1.01%
NC(=O)c1sc(-n2cnc3cc(C(F)(F)F)ccc32)cc1OCc1ccccc1Br | -0.34% | 2.13% | 2.99% | -0.46% | -0.01% | 0.18% | 3.13% | -3.16% | -3.05% | 1.7%
CCn1c(-c2nonc2N)nc2c(C#CC(C)(C)O)ncc(OCC3CCNCC3)c21 | -3.68% | 5.04% | 4.9% | 2.92% | 23.5% | -0.18% | 4.4% | 3.83% | 1.52% | 2.77%
Nc1nonc1-c1nc2cnccc2n1C1CCCCC1 | -1.15% | -0.56% | 6.63% | -1% | 4.33% | -0.01% | 4.32% | 3.29% | 6.77% | -1.27%
Fc1ccc(-c2ncn(C3CCNCC3)c2-c2ccnc(Oc3ccccc3)n2)cc1 | -3.96% | 1.86% | 4.87% | 1.35% | 2.72% | -0.44% | 0.52% | -4.18% | -4.41% | 1.92%
NS(=O)(=O)c1ccc(-c2ccc3c(NC(=O)C4CC4)n[nH]c3c2)cc1 | -0.07% | 1.76% | 6.23% | 0.3% | 1.37% | -1.65% | 3.53% | 2.16% | -4.76% | 3.34%
Cc1cc(-c2ccco2)cc(C)c1/C=C/c1cncc(-c2nn[nH]n2)c1 | 1.04% | 3.13% | 6.29% | -0.74% | 1.77% | 1.31% | 1.79% | -3.95% | 2.63% | 0.37%
COc1cc2c(cc1Nc1nc(Nc3ccsc3C(N)=O)c3cc[nH]c3n1)N(C(=O)CN(C)C)CCC2 | 1.79% | 7.89% | 10.7% | -1.61% | 1.49% | -1.64% | 1.45% | -8.75% | -1.13% | –
COc1cccc(COc2cc(-n3cnc4ccccc43)sc2C(N)=O)c1 | 1.25% | 1.93% | 1.54% | -2.33% | -0.83% | -1.3% | -4.17% | -9.33% | -0.53% | -0.84%
CCn1c(-c2nonc2N)nc2c(C#CC(C)(C)O)nc(O[C@@H](CN)c3ccccc3)cc21 | 1.13% | 3.54% | 28.6% | 36.1% | 79.8% | -2.74% | -0.29% | 2.74% | 1.49% | 0.32%
COc1cc(C=NNc2ncnc3c2cnn3Cc2ccccc2)ccc1O | 4.03% | 11.8% | 52.1% | -1.46% | 1.82% | -1.99% | -1.02% | -4.43% | -1.56% | -1.07%
CCn1c(-c2nonc2N)nc2c(C#CCN)ncc(OCCCN)c21 | 0.77% | 5.41% | 1.7% | 0.25% | 0.93% | 1.97% | 0.52% | 2.12% | 5.33% | -0.44%
NS(=O)(=O)c1ccc(N/C=C2\C(=O)Nc3ccc4ncsc4c32)cc1 | 5.81% | 2.87% | 21.6% | 7.41% | 50.6% | 32.8% | 79.5% | 40.4% | 41% | 3.07%
